SNCA viab count – cell viability loss counter-screen. HEK-293-SNCA-luc viability, GF-AFC fluorescence, 24 h. AID 1671193. 0.12% of 150,000 active. Potency, µM (titrated, usually from 57.1 µM), hits mostly cytotoxic; also: nearly all actives have a fitted effect of over 30% in size
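Cytotoxicity counterscreen: after 24 h compound treatment of genome-edited SNCA-luciferase HEK-293 cells, live-cell protease substrate GF-AFC read by fluorescence after 30 min; activity scaled between DMSO (0%) and medium-only (-100%), curves Hill-fitted.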
SNCA expr inhib – reduces expression of the alpha-synuclein gene; Potency, µM (series often up to 57.2 µM), actives largely listed as inhibitors; HEK-293 SNCA-luciferase knock-in, luminescence, 24 h; 0.17% of 140,000 active; also: nearly all actives have a fitted effect of over 45% in size
IP6K1 inhibitor – blocks human inositol hexakisphosphate kinase 1 | IP6K1 kinase, ADP-Glo luminescence, 2 h; stronger effect = lower value | activity change, % (series mostly up to about 58 µM) | 0.81% of 140,000 active; in the data active = activity change below about -25%
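ADP-Glo luminescence measures ADP made by human IP6K1 during a 2 h RT reaction with ATP/IP6 (mix at 1.3 mM/130 uM); top library doses 57.5 and 19.1 uM final.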
KDM5B inh – inhibitors of human KDM5B histone demethylase; Potency, µM (series often up to 57.7 µM), usual class: inhibitors; 2.6% of 220,000 active; KDM5B demethylase, FDH-coupled NADH fluorescence (FDH is formaldehyde dehydrogenase); also: nearly all actives have a fitted effect of over 70% in size
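Inhibition is measured as reduced NADH fluorescence generation from FDH coupling to formaldehyde release. Truncated KDM5BΔAP at 200 nM final acts on H3K4me3 peptide (12.5 µM in substrate mix) in pH 7.5 HEPES buffer with Tween-20, 30 min, room temperature.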
IP6K1 conf – confirmation of human IP6K1 inhibitors; shares compounds with IP6K1 inhibitor; recombinant IP6K1 kinase, ADP-Glo luminescence, 2 h; Potency, µM (titrated, usually from 49 µM), hits mostly inhibitors; 13% of 1,200 active; also: nearly all actives have a fitted effect of over 65% in size
A number is an active result; - = inactive; ? = inconclusive; . = no result shown; [ ] = another dose, or the depositor's remark. This is a sample that favours compounds with a hit; in the whole collection about 2.8% have one here. Unless noted, calls follow the shape of the dose curve; as a rule, active = well fitted curve in the direction sought with a large enough effect; inconclusive = small, poorly fitted or top-dose-only effect, or another doubt; inactive = no such curve, though single readings can be large; an effect the other way counts as inactive or inconclusive.

SMILES	SNCA viab count	SNCA expr inhib	IP6K1 inhibitor	KDM5B inh	IP6K1 conf
CCOc1cc(CNc2ccc(O)cc2)cc(Br)c1OCc1ccccc1	-	-	-43	?	?
Cn1ccc2c(C(=O)NCCC(N)=O)nc(-c3cccc(CO)c3)cc21	-	-	-	-	.
Cc1cc(F)ccc1NC(=O)c1ccc2c(c1)n(Cc1cccc(F)c1)c(=O)c1ccnn12	-	-	-	-	.
Cc1ccc2[nH]cc(CCNC(=O)c3ccc(F)cc3F)c2c1	.	.	.	-	.
CNCc1cc(Br)c(OCc2ccccc2)c(OC)c1	.	.	.	-	.
CCC(C(=O)N1CCN(Cc2ccc(C)c(C)c2)C(=O)C1)n1cccn1 (stereo not drawn)	-	-	-	-	.
COc1cc([C@H]2Oc3cc([C@H]4Oc5cc(O)cc(O)c5C(=O)[C@@H]4O)ccc3O[C@@H]2CO)ccc1O	-	-	-79	.	7.3µM
CNC(=O)NC(=O)COc1c(Cl)cc(Cl)c2ccc(C)nc12	.	.	.	-	.
COCC(=O)N(C1CCOCC1)C1CCN(C(=O)c2ccc(F)cc2)CC1	-	-	-	-	.
COc1cccc(-c2ccc(C(=O)NCCNC(=O)c3ccccc3)cc2)c1	.	.	-	.	.
CCN1CC(C(=O)N2CCCC(c3ccccc3)(c3ccccc3)C2)CC1=O (stereo not drawn)	-	-	-34.1	-	-
Cc1cc(F)ccc1-c1cccc(COc2cnc3c(ccn3CC(=O)O)c2)c1	-	-	-	?	.
CC1CCN(C(=O)CC#N)CC1N(C)c1ncnc2[nH]ccc12 (stereo not drawn)	-	.	-	.	-
CN(C)c1ccc2nc3ccc(=[N+](C)C)cc-3sc2c1	?	-	-30	.	15µM
Cc1ccc(NC(=O)c2cc(S(=O)(=O)NC3CCCCCC3)ccc2F)cc1F	?	?	-27	-	-
O=C(Cc1cccc(Cl)c1)N[C@@H]1CN(c2ncccn2)C[C@H]1CO	-	-	-	?	.
O=C(Nc1nc2cccc(-c3ccc(CN4CCS(=O)(=O)CC4)cc3)n2n1)C1CC1	?	-	-	.	-
CCCc1nc(C(=O)N2C[C@H](c3cccc(OC)c3)[C@@H](N)C2)cs1	-	-	-26.5	?	-
COc1cccc(NC(=O)c2cnc(SCC(=O)N3CCCc4ccccc43)n(C)c2=O)c1	-	-	-27.5	-	-
O=C(Nc1cnc(-c2cccnc2)nc1)C1CCCC1	-	-	-	-	.
Cc1ccc(-c2cc(C(F)(F)F)c(C#N)c(SCC(=O)O)n2)cc1	-	-	-34.6	?	-
COc1ccc(Nc2nc(-c3ccc(OC)cc3)c(C)s2)cc1	.	.	.	-	.
CN1C(C)(C)CCCC1(C)C	-	-	-35	.	-
Cc1ccccc1C(=O)Nc1cccc(-c2nc3cccnc3s2)c1	-	-	-29	?	?
COc1cccc(-c2ccc3c(n2)CN(Cc2ccc(F)cc2)C(=O)CO3)c1	-	-	-	-	.
Cc1cn2nc(C(=O)NC3CCCCCC3)cc2c(N2CCSCC2)n1	-	-	-	?	.
